In all, about 68,000 sequences were measured (“fluorescence intensity (a.u.)”: median about 9,100, highest 2% from about 16,000 on). The full list was thinned out, with the highest values kept by preference.

OsWRKY34, sequence (Q0JBA9 entry or part of it): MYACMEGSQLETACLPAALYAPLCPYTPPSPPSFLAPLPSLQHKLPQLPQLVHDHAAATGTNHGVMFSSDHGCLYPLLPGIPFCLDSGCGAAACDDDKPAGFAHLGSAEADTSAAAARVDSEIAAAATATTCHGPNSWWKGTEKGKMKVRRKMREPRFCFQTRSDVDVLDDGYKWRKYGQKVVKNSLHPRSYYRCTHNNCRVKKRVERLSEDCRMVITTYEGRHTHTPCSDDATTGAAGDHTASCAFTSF

The test addresses OsWRKY34 (Oryza sativa, UniProt Q0JBA9 1-250). Kind of test: protein-binding microarray (RPBM); PBS, 2% BSA, 51.3 ng/ul salmon testes DNA, 50 uM zinc acetate, 200 nM TF, 25 C, 1 h; high values mean tight binding. Particulars: protein: recombinant; tags: N-terminal polyhistidine and DsRed monomer fusion (pET32a); label: CyDye5-dUTP incorporated in the synthesized complementary strand; 3' TTTTT single-stranded linker to array surface; dsDNA, one strand shown. Summed up:
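A custom Agilent array was converted to double-stranded form by primer extension with Cy5-dUTP and blocked with 2% BSA. Protein at 200 nM in PBS with 2% BSA, salmon testes DNA and 50 µM zinc acetate was applied for 1 h at 25 °C, followed by washing. The proteins were polyhistidine–DsRed N-terminal fusions of transcription factors, expressed in E. coli BL21-CodonPlus and Ni–NTA-purified. The binding signal is per-feature fluorescence intensity (arbitrary units) from an Axon 4000B scanner.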
Regarding “TGGGTTTTATTTTCCCATTCTTTCGAGCTATTTTGACGGACGGAGTCACCTAGTGCAG”, the binding signal is 8220 fluorescence intensity (a.u.).

Take “TTTTTTTAAAATTTGCATGTTTTTTGGTCGTGTAAAATTTCGGAGTCACCTAGTGCAG”: the binding signal is 8290 fluorescence intensity (a.u.).

In the case of “ATTCGATTTTCTTGCACCTAAACACATGCAACCCATCATTCGGAGTCACCTAGTGCAG”, the binding signal was 10100 fluorescence intensity (a.u.).

In the case of “ACTCACACTAGCTTGAAACTATCTGCGTACTCAAATTCAACGGAGTCACCTAGTGCAG”, the binding signal is 8080 fluorescence intensity (a.u.).

With “CCCGTGCTCTTTGTAGATTTACTACCTTTGGACTTGACCTCGGAGTCACCTAGTGCAG”, the binding signal was 11200 fluorescence intensity (a.u.).

As for “CGATTATTTCACTAGAGGCAACCATACTGCTACCAAATCCCGGAGTCACCTAGTGCAG”, the binding signal was 10200 fluorescence intensity (a.u.).

Consider “TCCGGTTCGTTATTTTTATTTTTCTCAGGGAAAAAAAATCCGGAGTCACCTAGTGCAG”, for which the binding signal is 8060 fluorescence intensity (a.u.).

On to “AAGTTTTCGCGTCCAACTTTCATCGTTCGTCTTATTTGAACGGAGTCACCTAGTGCAG”, for which the binding signal is 10600 fluorescence intensity (a.u.).

As to “TTTTGACTTTCTCTTACACTGTTTGACCATTTATCTTATTCGGAGTCACCTAGTGCAG”, the binding signal was 14000 fluorescence intensity (a.u.).

For the sequence “AATTTCGTTTTTAATACGCCCAGTGAAATTTGCTGTCTAGCGGAGTCACCTAGTGCAG”, the binding signal was 17500 fluorescence intensity (a.u.).

As to “CAGACACATACCTTTCATGCTTCAACTTTTGTATGTTTGTCGGAGTCACCTAGTGCAG”, the binding signal was 8170 fluorescence intensity (a.u.).

For the sequence “TTCGGGCATACGCCACCCCGCCTTGTCATCCACCGCGCCCCGGAGTCACCTAGTGCAG”, the binding signal is 8470 fluorescence intensity (a.u.).

For “ATTTTAATGTATGACGCCGTTGACTTTTTGTCCAACGTTTCGGAGTCACCTAGTGCAG”, the binding signal is 25600 fluorescence intensity (a.u.).

Consider “CCTGCCATGTCATGTTTGTACCTAGATACCAGGTATGACGCGGAGTCACCTAGTGCAG”, for which the binding signal was 8960 fluorescence intensity (a.u.).

As to “TCCTGTGTTTTTTCTGTGTTTTGCAATCCTCTGTTTTACACGGAGTCACCTAGTGCAG”, the binding signal is 10900 fluorescence intensity (a.u.).

Turning to “TTTTCTTTGCTTTTCGGTTTCGTTCTCCGTTTTGGTTTTTCGGAGTCACCTAGTGCAG”, the binding signal was 12400 fluorescence intensity (a.u.).

For the sequence “CGGTGTACTACTTTTATATATGCAAACCTTTATTGCCTGACGGAGTCACCTAGTGCAG”, the binding signal was 10300 fluorescence intensity (a.u.).

As for “GCTATCGCCGGTTTCGTCATCAATAATCTTCTCTGCCTCTCGGAGTCACCTAGTGCAG”, the binding signal is 8820 fluorescence intensity (a.u.).

As to “GACAACCTGGAGCCCGACGACGACGAGGGGATGGGGAGGGCGGAGTCACCTAGTGCAG”, the binding signal is 8810 fluorescence intensity (a.u.).

As to “ACGGCCTAGTTTTGGTTGAAGTTTTTGGTAGGGGTTAGTTCGGAGTCACCTAGTGCAG”, the binding signal is 12300 fluorescence intensity (a.u.).

Take “TGTTTTCACTTTCCTCTTCAGTCTTCTTCCTTCTTTCGTTCGGAGTCACCTAGTGCAG”: the binding signal is 9140 fluorescence intensity (a.u.).

As for “GGCATCCTACACTCTAGCTAGCCCACAGTCCGCTGCCGGCCGGAGTCACCTAGTGCAG”, the binding signal is 8790 fluorescence intensity (a.u.).

Consider “TGGTTTGCGGTGGTGCGCGCGCGGCTTCTTCTCGGGGTGGCGGAGTCACCTAGTGCAG”, for which the binding signal is 9070 fluorescence intensity (a.u.).

With “TCCTTGCTCCATCAGTATTACACCACCCAACACAAGCTCACGGAGTCACCTAGTGCAG”, the binding signal was 8870 fluorescence intensity (a.u.).

Consider “TCTCCTAAAGATTCATGTTACGTATCTCTTACTTCAACAGCGGAGTCACCTAGTGCAG”, for which the binding signal was 8710 fluorescence intensity (a.u.).

In the case of “TTTTTTTATTCGTGTCTGAAAATCATTTCCGATATCCGGTCGGAGTCACCTAGTGCAG”, the binding signal is 8470 fluorescence intensity (a.u.).

As to “TTGTTGGCTCAATATAGTTATCCTCCTTTGACCCAGTTAACGGAGTCACCTAGTGCAG”, the binding signal was 9120 fluorescence intensity (a.u.).

As to “TCGTGGGAAGGGCAAAGAAAAGACGGGGTGGTGGGCATCGCGGAGTCACCTAGTGCAG”, the binding signal was 8420 fluorescence intensity (a.u.).

Turning to “GCCGTTAACTTTTTTAAATATGTTTGACCGTTCGTCTTATCGGAGTCACCTAGTGCAG”, the binding signal was 10800 fluorescence intensity (a.u.).

Regarding “AGCATATCAGCCACTCTTTCTTCTTTGTCTTTATCAACTCCGGAGTCACCTAGTGCAG”, the binding signal was 8250 fluorescence intensity (a.u.).

Consider “TCTCCCTCAGTTACTGCCTTGCTCCCCAACCCCAGGAGCACGGAGTCACCTAGTGCAG”, for which the binding signal is 9230 fluorescence intensity (a.u.).

As for “TTGAAGTTTTTGGCAGGGGTTAGTTTCGAAATAAGTTTTCCGGAGTCACCTAGTGCAG”, the binding signal was 8480 fluorescence intensity (a.u.).

For the sequence “TATTTGACGTCGTTGACTTTTTAAAACATGTTTGACCATTCGGAGTCACCTAGTGCAG”, the binding signal was 30200 fluorescence intensity (a.u.).

“TTCTCCGCGCTGCAGTCCTCGCCACAACTCGTCGGCCGAACGGAGTCACCTAGTGCAG”: the binding signal was 11600 fluorescence intensity (a.u.).

Take “CGGGAGGGCGAGAGGGTTTTCGGAGCGGGAGGGGAAGATGCGGAGTCACCTAGTGCAG”: the binding signal is 15200 fluorescence intensity (a.u.).

Consider “ATATATATATATATATATATATATATATAGAGCGCGCACTCGGAGTCACCTAGTGCAG”, for which the binding signal is 21200 fluorescence intensity (a.u.).

On to “ATTTTTTTCGGTTTGGTTGATTTTATTGAGTTACATTTACCGGAGTCACCTAGTGCAG”, for which the binding signal is 10900 fluorescence intensity (a.u.).

As to “ACCCTCCGTTTCTAAATATTTAACACCGTTGACTTTTTAGCGGAGTCACCTAGTGCAG”, the binding signal is 23700 fluorescence intensity (a.u.).

With “AGGAGGGCGGGGTCGTCGTCGTCCGGGGTGGTGGTGGCCGCGGAGTCACCTAGTGCAG”, the binding signal is 17000 fluorescence intensity (a.u.).

Take “GGAGAGGAGCGGGCGGGTTGGTGTTGGGAAGGGAGGGATGCGGAGTCACCTAGTGCAG”: the binding signal is 18200 fluorescence intensity (a.u.).

Regarding “TCCTCTTGCAATCATTCACTCTCCTTGCTCGATTCTATAACGGAGTCACCTAGTGCAG”, the binding signal was 11300 fluorescence intensity (a.u.).

Turning to “CGTCTCCTCTCTCTCTCTCTCTCTCTCTCGCCTCCGCTTCCGGAGTCACCTAGTGCAG”, the binding signal was 8240 fluorescence intensity (a.u.).

As for “ACCCGTCTCTGTTCATCTCCACATCTTGTCTTCTCGCTGTCGGAGTCACCTAGTGCAG”, the binding signal was 18100 fluorescence intensity (a.u.).

“AATGTGACCAAGCCAACTTAACTTATTATACTTCTTAGTTCGGAGTCACCTAGTGCAG”: the binding signal was 8680 fluorescence intensity (a.u.).

Regarding “CGTATTTTAATATATGACGCCGTTGACTTTTTATTAACGACGGAGTCACCTAGTGCAG”, the binding signal was 23200 fluorescence intensity (a.u.).

Source of the values: PMC7819943, “Rice protein-binding microarrays: a tool to detect cis-acting elements near promoter regions in rice”.
